According to the supplement of paper PMC4022240:
± gives the standard deviation.

Key:
Assay in all cases: peptide microarray binding signal (635 nm), min-max normalized on array (fraction of array maximum); higher = stronger binding
[1] = biological target: T1, HaloTag-ATRX ADD domain (163-292)
T1 chain: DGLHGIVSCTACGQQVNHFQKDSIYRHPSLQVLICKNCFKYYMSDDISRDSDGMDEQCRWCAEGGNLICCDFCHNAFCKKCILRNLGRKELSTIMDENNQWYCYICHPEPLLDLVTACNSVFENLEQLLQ
In short: (§1)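 Histone 13-mer peptide–cellulose conjugates were printed in triplicate on nitrocellulose with a Cy3 tracer, then blocked overnight at 4°C. Arrays were probed for 1 h at 4°C with biotin-labelled HaloTag reader fusions (10 nM to 1 μM) plus streptavidin-Alexa Fluor 647, or with rabbit histone antibodies (1:10,000 to 1:2,000) plus anti-rabbit Alexa 647. An Axon GenePix 4000B scanned 635 nm for signal and 532 nm for misprints. Binding signal is the triplicate-spot mean intensity, min-max scaled per library.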

[2] = biological target: HaloTag-ING2 PHD (mouse Ing2 200-280)
In short: as §1

[3] = biological target: anti-H3K4me3 antibody ab8580
In short: as §1

[4] = biological target: anti-H3K9me3 antibody ab8898
In short: as §1

[5] = peptide region: H3 50-62, peptide modifications: H3K56me3 H3T58ph, binder concentration: 1:2,000 dilution
[6] = peptide region: H3 50-62, peptide modifications: H3K56me3 H3T58ph, binder concentration: 1:10,000 dilution
[7] = peptide region: H3 50-62, peptide modifications: H3S57ph, binder concentration: 1:2,000 dilution
[8] = peptide region: H3 50-62, peptide modifications: H3S57ph, binder concentration: 1:10,000 dilution
[9] = peptide region: H3 50-62, peptide modifications: H3T58ph, binder concentration: 1:2,000 dilution
[10] = peptide region: H3 50-62, peptide modifications: H3T58ph, binder concentration: 1:10,000 dilution
[11] = peptide region: H3 73-85, binder concentration: 1:2,000 dilution
[12] = peptide region: H3 73-85, binder concentration: 1:10,000 dilution
[13] = peptide region: H3 73-85, peptide modifications: H3K79ac H3T80ph, binder concentration: 1:2,000 dilution
[14] = peptide region: H3 73-85, peptide modifications: H3K79ac H3T80ph, binder concentration: 1:10,000 dilution
[15] = peptide region: H3 73-85, peptide modifications: H3K79ac, binder concentration: 1:2,000 dilution
[16] = peptide region: H3 73-85, peptide modifications: H3K79ac, binder concentration: 1:10,000 dilution
[17] = peptide region: H3 73-85, peptide modifications: H3K79me1, binder concentration: 1:2,000 dilution
[18] = peptide region: H3 73-85, peptide modifications: H3K79me1, binder concentration: 1:10,000 dilution
[19] = peptide region: H3 73-85, peptide modifications: H3K79me1 H3T80ph, binder concentration: 1:2,000 dilution
[20] = peptide region: H3 73-85, peptide modifications: H3K79me1 H3T80ph, binder concentration: 1:10,000 dilution
[21] = peptide region: H3 73-85, peptide modifications: H3K79me2, binder concentration: 1:2,000 dilution
[22] = peptide region: H3 73-85, peptide modifications: H3K79me2, binder concentration: 1:10,000 dilution
[23] = peptide region: H3 73-85, peptide modifications: H3K79me2 H3T80ph, binder concentration: 1:2,000 dilution
[24] = peptide region: H3 73-85, peptide modifications: H3K79me2 H3T80ph, binder concentration: 1:10,000 dilution

Binder: EIRRYQKSTELLI [H3 50-62 E I R R Y Q Kme3 S Tph E L L I]
- peptide microarray binding signal ([1]; peptide region: H3 50-62, peptide modifications: H3K56me3 H3T58ph, binder concentration: 50 nM): 0.0015 ± 4e-05
- peptide microarray binding signal ([1]; peptide region: H3 50-62, peptide modifications: H3K56me3 H3T58ph, binder concentration: 500 nM): 0.00129 ± 3.6e-05
- peptide microarray binding signal ([2]; peptide region: H3 50-62, peptide modifications: H3K56me3 H3T58ph, binder concentration: 10 nM): 0.00281 ± 8.3e-05
- peptide microarray binding signal ([2]; peptide region: H3 50-62, peptide modifications: H3K56me3 H3T58ph, binder concentration: 100 nM): 0.0017 ± 4.6e-05
- peptide microarray binding signal [3, 5]: 0.00109 ± 3.3e-05
- peptide microarray binding signal [3, 6]: 0.000799 ± 2.2e-05
- peptide microarray binding signal [4, 5]: 0.00261 ± 0.0003
- peptide microarray binding signal [4, 6]: 0.001211 ± 1.2e-05

Binder: EIRRYQKSTELLI [H3 50-62 E I R R Y Q K Sph T E L L I]
- peptide microarray binding signal ([1]; peptide region: H3 50-62, peptide modifications: H3S57ph, binder concentration: 50 nM): 0.000878 ± 5.7e-05
- peptide microarray binding signal ([1]; peptide region: H3 50-62, peptide modifications: H3S57ph, binder concentration: 500 nM): 0.00167 ± 0.00017
- peptide microarray binding signal ([2]; peptide region: H3 50-62, peptide modifications: H3S57ph, binder concentration: 10 nM): 0.00179 ± 2.8e-05
- peptide microarray binding signal ([2]; peptide region: H3 50-62, peptide modifications: H3S57ph, binder concentration: 100 nM): 0.00085 ± 3.4e-05
- peptide microarray binding signal [3, 7]: 0.000132 ± 5.8e-06
- peptide microarray binding signal [3, 8]: 0.000228 ± 4.4e-06
- peptide microarray binding signal [4, 7]: 0.000755 ± 0.00012
- peptide microarray binding signal [4, 8]: 0.000461 ± 8.7e-06

Binder: EIRRYQKSTELLI [H3 50-62 E I R R Y Q K S Tph E L L I]
- peptide microarray binding signal ([1]; peptide region: H3 50-62, peptide modifications: H3T58ph, binder concentration: 50 nM): 0.000784 ± 1.1e-05
- peptide microarray binding signal ([1]; peptide region: H3 50-62, peptide modifications: H3T58ph, binder concentration: 500 nM): 0.00119 ± 3e-05
- peptide microarray binding signal ([2]; peptide region: H3 50-62, peptide modifications: H3T58ph, binder concentration: 10 nM): 0.00209 ± 3.2e-05
- peptide microarray binding signal ([2]; peptide region: H3 50-62, peptide modifications: H3T58ph, binder concentration: 100 nM): 0.000425 ± 4.9e-06
- peptide microarray binding signal [3, 9]: 0.000151 ± 3.3e-06
- peptide microarray binding signal [3, 10]: 0.000114 ± 1.3e-06
- peptide microarray binding signal [4, 9]: 0.0006041 ± 5.5e-06
- peptide microarray binding signal [4, 10]: 0.000519 ± 5.6e-06

Binder: EIAQDFKTDLRFQ [H3 73-85 E I A Q D F K T D L R F Q]
- peptide microarray binding signal ([1]; peptide region: H3 73-85, binder concentration: 50 nM): 0.0048 ± 0.00013
- peptide microarray binding signal ([1]; peptide region: H3 73-85, binder concentration: 500 nM): 0.0155 ± 0.00056
- peptide microarray binding signal ([2]; peptide region: H3 73-85, binder concentration: 10 nM): 0.008 ± 0.00096
- peptide microarray binding signal ([2]; peptide region: H3 73-85, binder concentration: 100 nM): 0.00248 ± 6.3e-05
- peptide microarray binding signal [3, 11]: 0.000264 ± 5.6e-06
- peptide microarray binding signal [3, 12]: 0.00228 ± 0.0003
- peptide microarray binding signal [4, 11]: 0.00308 ± 0.00021
- peptide microarray binding signal [4, 12]: 0.00236 ± 6.4e-05

Binder: EIAQDFKTDLRFQ [H3 73-85 E I A Q D F Kac Tph D L R F Q]
- peptide microarray binding signal ([1]; peptide region: H3 73-85, peptide modifications: H3K79ac H3T80ph, binder concentration: 50 nM): 0.000721 ± 1.1e-05
- peptide microarray binding signal ([1]; peptide region: H3 73-85, peptide modifications: H3K79ac H3T80ph, binder concentration: 500 nM): 0.00171 ± 4.6e-05
- peptide microarray binding signal ([2]; peptide region: H3 73-85, peptide modifications: H3K79ac H3T80ph, binder concentration: 10 nM): 0.00221 ± 4.4e-05
- peptide microarray binding signal ([2]; peptide region: H3 73-85, peptide modifications: H3K79ac H3T80ph, binder concentration: 100 nM): 0.000638 ± 7.1e-06
- peptide microarray binding signal [3, 13]: 0.000491 ± 2.4e-05
- peptide microarray binding signal [3, 14]: 0.000628 ± 1.8e-05
- peptide microarray binding signal [4, 13]: 0.000951 ± 3.6e-05
- peptide microarray binding signal [4, 14]: 0.000865 ± 1.8e-05

Binder: EIAQDFKTDLRFQ [H3 73-85 E I A Q D F Kac T D L R F Q]
- peptide microarray binding signal ([1]; peptide region: H3 73-85, peptide modifications: H3K79ac, binder concentration: 50 nM): 0.003981 ± 1.6e-05
- peptide microarray binding signal ([1]; peptide region: H3 73-85, peptide modifications: H3K79ac, binder concentration: 500 nM): 0.0121 ± 0.0025
- peptide microarray binding signal ([2]; peptide region: H3 73-85, peptide modifications: H3K79ac, binder concentration: 10 nM): 0.00537 ± 0.00042
- peptide microarray binding signal ([2]; peptide region: H3 73-85, peptide modifications: H3K79ac, binder concentration: 100 nM): 0.00298 ± 0.00043
- peptide microarray binding signal [3, 15]: 0.00166 ± 0.00016
- peptide microarray binding signal [3, 16]: 0.00428 ± 0.00088
- peptide microarray binding signal [4, 15]: 0.0114 ± 0.0038
- peptide microarray binding signal [4, 16]: 0.0106 ± 0.0027

Binder: EIAQDFKTDLRFQ [H3 73-85 E I A Q D F Kme T D L R F Q]
- peptide microarray binding signal ([1]; peptide region: H3 73-85, peptide modifications: H3K79me1, binder concentration: 50 nM): 0.00649 ± 0.00015
- peptide microarray binding signal ([1]; peptide region: H3 73-85, peptide modifications: H3K79me1, binder concentration: 500 nM): 0.02 ± 0.0022
- peptide microarray binding signal ([2]; peptide region: H3 73-85, peptide modifications: H3K79me1, binder concentration: 10 nM): 0.0116 ± 0.0014
- peptide microarray binding signal ([2]; peptide region: H3 73-85, peptide modifications: H3K79me1, binder concentration: 100 nM): 0.00475 ± 0.00052
- peptide microarray binding signal [3, 17]: 0.00198 ± 0.00026
- peptide microarray binding signal [3, 18]: 0.00234 ± 9.2e-05
- peptide microarray binding signal [4, 17]: 0.0079 ± 0.00033
- peptide microarray binding signal [4, 18]: 0.00357 ± 0.00023

Binder: EIAQDFKTDLRFQ [H3 73-85 E I A Q D F Kme Tph D L R F Q]
- peptide microarray binding signal ([1]; peptide region: H3 73-85, peptide modifications: H3K79me1 H3T80ph, binder concentration: 50 nM): 0.001034 ± 5.2e-06
- peptide microarray binding signal ([1]; peptide region: H3 73-85, peptide modifications: H3K79me1 H3T80ph, binder concentration: 500 nM): 0.00181 ± 3.2e-05
- peptide microarray binding signal ([2]; peptide region: H3 73-85, peptide modifications: H3K79me1 H3T80ph, binder concentration: 10 nM): 0.00281 ± 8.7e-05
- peptide microarray binding signal ([2]; peptide region: H3 73-85, peptide modifications: H3K79me1 H3T80ph, binder concentration: 100 nM): 0.00135 ± 7.3e-05
- peptide microarray binding signal [3, 19]: 0.000283
- peptide microarray binding signal [3, 20]: 0.000342 ± 3.8e-06
- peptide microarray binding signal [4, 19]: 0.000921 ± 0.00013
- peptide microarray binding signal [4, 20]: 0.000634

Binder: EIAQDFKTDLRFQ [H3 73-85 E I A Q D F Kme2 T D L R F Q]
- peptide microarray binding signal ([1]; peptide region: H3 73-85, peptide modifications: H3K79me2, binder concentration: 50 nM): 0.002539 ± 2.2e-05
- peptide microarray binding signal ([1]; peptide region: H3 73-85, peptide modifications: H3K79me2, binder concentration: 500 nM): 0.00633 ± 0.00033
- peptide microarray binding signal ([2]; peptide region: H3 73-85, peptide modifications: H3K79me2, binder concentration: 10 nM): 0.00281 ± 3.1e-05
- peptide microarray binding signal ([2]; peptide region: H3 73-85, peptide modifications: H3K79me2, binder concentration: 100 nM): 0.00376 ± 0.00014
- peptide microarray binding signal [3, 21]: 0.00106 ± 6.2e-05
- peptide microarray binding signal [3, 22]: 0.00097 ± 2e-05
- peptide microarray binding signal [4, 21]: 0.0117 ± 0.004
- peptide microarray binding signal [4, 22]: 0.00709 ± 0.00024

Binder: EIAQDFKTDLRFQ [H3 73-85 E I A Q D F Kme2 Tph D L R F Q]
- peptide microarray binding signal ([1]; peptide region: H3 73-85, peptide modifications: H3K79me2 H3T80ph, binder concentration: 50 nM): 0.00103 ± 3.4e-05
- peptide microarray binding signal ([1]; peptide region: H3 73-85, peptide modifications: H3K79me2 H3T80ph, binder concentration: 500 nM): 0.000714 ± 1.2e-05
- peptide microarray binding signal ([2]; peptide region: H3 73-85, peptide modifications: H3K79me2 H3T80ph, binder concentration: 10 nM): 0.002089 ± 1.2e-05
- peptide microarray binding signal ([2]; peptide region: H3 73-85, peptide modifications: H3K79me2 H3T80ph, binder concentration: 100 nM): 0.000992 ± 1.1e-05
- peptide microarray binding signal [3, 23]: 0.000283 ± 5.1e-06
- peptide microarray binding signal [3, 24]: 0.000799 ± 5.8e-05
- peptide microarray binding signal [4, 23]: 0.000438 ± 1.8e-05
- peptide microarray binding signal [4, 24]: 0.000634
